This note sets out measurements from the supplement of paper PMC6555819.

The test deals with VDR:RXRa (NR concentration 270 nM, RXRa partner concentration 90 nM). In words: PBM binding z-score (relative to random genomic background probes); higher = stronger binding; sequences stand for … in GC…GCGATTGACAGCGTAGAATGAAGG
As to the method:
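Protein-binding microarray (Agilent 4x180K custom design, double-stranded 60-nt probes: 5' GC cap, 34-nt variable region, 24-nt constant primer region; full probe sequence given). Purified or IVT nuclear receptor:RXRα heterodimers (3:1 NR:RXRα, mostly 270:90 nM) or homodimers were incubated for 1 h in PBS with 2% milk and no ligand, then detected with Alexa488 antibodies. Fluorescence from o1-orientation probes (~5 replicates averaged) was converted to z-scores against 500 random hg19 background probes. Variable regions are seed direct-repeat (DR0–DR5) sites, all their single-nucleotide variants and half-site ablations.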
Consider GGAACGAGGGCAAGTTGATAGAAGAGTTTGATGG, for which the PBM binding z-score came to 0.975.

TAGCCTAGGTCATTGGGCAAGTATAGTACGCATC returned a PBM binding z-score of 2.09.

ATACCAAGGTGATCGTGAAGTCGTTGATACTAAC yielded a PBM binding z-score of 0.0498.

Consider GCCAGTTGGTCAGTAAAAGGTCACACACCGGTCG, for which the PBM binding z-score came out at 3.94.

On to CCTAGCAGGCCAGGGTCACTTAAGCATTTCGCTT, for which the PBM binding z-score was found to be 2.3.

The sequence TCTAGCAGGCCAGAGGGTCACTCACGAGGTACGG gave a PBM binding z-score of 1.33.

Turning to TCATATAGGTAGACAGGTGAAAGTCCGTAAGTTA, the PBM binding z-score came to 0.905.

In the case of GCAGACAGGTGAAACGCAAGTAACTCAGGGTGGC, the PBM binding z-score was -0.526.

Consider GGAACGAGGGCATTCGAGTTGGTAGCATGGCGAT, for which the PBM binding z-score was 2.35.

In the case of GCTTACGGATCAAAGGTTATAGCATGAATAGAAT, the PBM binding z-score was 1.52.

With TTACCAAGGTGTAGGTCGTTGATCCCTCTGTAGA, the PBM binding z-score is 0.256.

In the case of ATATGTAGGTTACATCCCGGTCATTCAGGCTATG, the PBM binding z-score was 1.79.

For CCTACTGGGCCATCGGGTCATTGATATCAACGTT, the PBM binding z-score is 2.27.

As to GCTGATAGGTCAGGTTGGTCAGCTAACGGGTACG, the PBM binding z-score stood at 1.58.

Sequence AGAATGAGGTTATTAAGATCAGGGTATTGCGGTC returned a PBM binding z-score of 2.43.

For CCTACTGGGCCGTCAGGTCATTGATATCAACGTT, the PBM binding z-score was determined as 1.32.

CAAACTAGGTCACGAAAGGTCAATGTCGAATGAC gave a PBM binding z-score of 6.57.

TATACAGGGTCAATGGCCAGAGTACGAATGTCGA had a PBM binding z-score of 4.05.

TCATATAGGTAATACAGGTAAAAGTCGGCATCTA: the PBM binding z-score is 1.24.

Sequence ATCTCTAGGTAAAGTTCAGAGAAAGATCGATAGA returned a PBM binding z-score of 1.41.

On to ATCGAAAGGTCGAGGTGAGTTTAGAGAAAGGGAA, for which the PBM binding z-score came to 4.92.

Turning to CCTCGGAGGACAACAGGAGATCAGAGCTGCCAGA, the PBM binding z-score was -0.616.

On to CCTACCAGGCCAGGGTCACTCAAGCATTTCGCTT, for which the PBM binding z-score was determined as 2.7.

In turn, CGTCCAAGATCAATGCTAGGTCAGTGAAAGCATT registered a PBM binding z-score of 0.425.

The sequence CGAACTAGGACATTGACAGGACAGTGAATAGTAA displayed a PBM binding z-score of -0.192.

Take TCTGCTAGGTCAACGATTGTCAGCTAATCTGCTA: the PBM binding z-score was 0.993.

Sequence ATCTCTAGGTAAGAATCAGTTCAGTGAAGAACGC showed a PBM binding z-score of 0.845.

CTGAGTAGGTTATGGGGCATTCAGGCAACGGTGA: the PBM binding z-score is 0.0973.

ACTATTAGTTGAGACAAGGGCAACCGATAGGTTG came in with a PBM binding z-score of 0.191.

Turning to CCTGACAGGTGAAAGGTAACTCAGTCTGGTACGC, the PBM binding z-score is 0.319.

Sequence CATCGGAGGACAGAAGGTCAGAGCTGTCCGCTTT came in with a PBM binding z-score of 1.06.

With GCGACTGGGGAAAAGCAGGTTACCATAAGGTTGG, the PBM binding z-score is -0.273.

Sequence TCTATTAGTCGAAGGGCAACCGACGAGTCCGTTT yielded a PBM binding z-score of 0.789.

As for TCTTGTAGATCAGAAGGTTAAGAAAGCTGGCCAA, the PBM binding z-score was found to be 0.671.

ATCGAAAGGTCGTGAGGTGAGTAGACAGAAAGGC registered a PBM binding z-score of 3.35.

The sequence AATACAGGGTCATCGTAGGGCAGAGTACGCACAG showed a PBM binding z-score of 5.71.

In turn, CCAACTAGGTCAGAACAGGACAGTGAAGGATGAT had a PBM binding z-score of 1.08.

ACAGACAGGTCAGTGAAGGTAACTCAGCTGGACG came in with a PBM binding z-score of 1.41.

On to ATCTCTAGGTAAAGATAGTTCAGGGAATGCAAAT, for which the PBM binding z-score was 0.786.

The sequence CCGACTGGGGCAGAAGGTTACCATAAGCCAGCCC registered a PBM binding z-score of -0.302.
